The source made the active and inactive calls.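 Rule for the calls, unless noted: active = growth inhibition above 50% at the single 2 µM test dose, taken to imply half-maximal potency below 2 µM; inactive = the rest.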

The first assay can be described thus: antimalarial activity against Dd2 strain (AID 2302).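 Note: 0% = DMSO untreated growth and 100% = chloroquine plus artemisinin killed control.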 The following applies: P. falciparum Dd2 in RBCs, LDH growth readout, 72 h; at 2 µM; active compounds read high.
As to `CN1CCN(c2ccnc3cc4c(cc23)N(C(=O)Nc2ccc3c(c2)CCCC3=O)CC4)CC1`, the growth inhibition is 64% (active).

Take `CCCCOC(=O)NCCCC[C@H](NC(=O)OC(C)(C)C)C(=O)N[C@H](C(=O)OC(c1ccccc1)c1ccccc1)[C@H]1O[C@@H](n2ccc(=O)[nH]c2=O)[C@@H]2OC(C)(C)O[C@@H]21`: the growth inhibition was 65% (active).

Take `COCCNCc1ccc(-c2cccc(CNc3ccc(OC)cc3)c2)cc1`: the growth inhibition was 2% (inactive).

Regarding `Cc1ccc(NC(=O)c2ccc3ncccc3c2)cc1OC1CCN(Cc2ccc(F)cc2)C1` (stereo not given), the growth inhibition was 28% (inactive).

`Cc1ccc(CCC(C)NCC(O)c2cccc(Cl)c2)cc1` (stereo not given): the growth inhibition is 97% (active).

On to `CCCNC(=O)Nc1cc2cc(-c3cccc(CN4CCCCC4)c3)ccc2n2c(C)nnc12`, for which the growth inhibition is 50% (active).

As to `CCC[C@@H]([C@@H](CC1CCCCC1)C(=O)N[C@@H](CCCCNS(C)(=O)=O)C(=O)Nc1nccs1)N(O)C=O`, the growth inhibition is 74% (active).

Regarding `COc1cc(O)c2c(=O)c(OC)c(-c3cccc(Cl)c3OC3O[C@H](CO)[C@@H](O)[C@H](O)[C@H]3O)oc2c1OC` (stereo not given in full), the growth inhibition was 6% (inactive).

Turning to `Nc1nc(N)c2cc(NC(=O)c3ccc(Cl)c(Cl)c3)ccc2n1`, the growth inhibition was 83% (active).

On to `CN1CCN(CC2(Nc3nccc(NCCc4cn(C)c5ccccc45)n3)CCCCC2)CC1`, for which the growth inhibition was 41% (inactive).

Turning to `COc1cc(Cc2cnc(N)nc2N)cc(OCCCCCC(=O)O)c1OC`, the growth inhibition was 2% (inactive).

As to `Cc1cc(-c2cccc(CNCc3ccccc3)c2)ccc1S(=O)(=O)NCCN1CCCC1`, the growth inhibition was 58% (active).

In the case of `CC1CN(Cc2cccc(C#N)c2)CCN1c1ccc(NC(=O)c2cccs2)cc1` (stereo not given), the growth inhibition is 93% (active).

For `Cc1cc(N[C@@H](Cc2ccccc2)C(=O)NCc2cccc(F)c2)nc(NCCCOC(C)C)n1`, the growth inhibition is 94% (active).

For the molecule `O=C(Nc1ccccc1Oc1ccccc1)NC1CCN(c2ccnc3cc(Cl)ccc23)C1` (stereo not given), the growth inhibition is 74% (active).

Regarding `CCCOc1ccc(CCCON2C(N)=NC(N)=NC2(C)C)cc1`, the growth inhibition was 94% (active).

Turning to `CC(=O)NC(c1cccs1)c1cc(Cl)c2cccnc2c1O` (stereo not given), the growth inhibition was 93% (active).

For the molecule `CC(Nc1ncc(-c2ccsc2)c(-c2nccs2)n1)c1ccc2c(c1)OCCO2` (stereo not given), the growth inhibition is 66% (active).

Regarding `O=C(/C=C/c1ccc(Cl)c(Cl)c1)NCCCCCN1CCC(NC(=O)Nc2ccc(OC(F)F)cc2)CC1`, the growth inhibition was 18% (inactive).

For `O=C(Nc1ccc(OC2CCN(Cc3ccsc3)C2)c(Cl)c1)c1ccsc1` (stereo not given), the growth inhibition was 70% (active).

Consider `CCn1c(-c2nc(-c3ccc4c(c3)OCO4)cnc2N)nc2cnccc21`, for which the growth inhibition is 98% (active).

With `Cc1cc(-c2ccc3c(c2)CCN(CCCOc2ccc4c(c2)CCN4C(=O)/C=C/c2ccccc2Cl)CC3)no1`, the growth inhibition was 50% (active).

As to `O=C(c1ccc(Cl)cc1)N1CCCC(C(=O)N(Cc2nnc(-c3ccccc3Cl)o2)C2CC2)C1` (stereo not given), the growth inhibition is 96% (active).

For the molecule `O=C(CNC(=O)c1ccc(O)cc1)Nc1cccc(-c2cccc(-c3nc4ccc(C(F)(F)F)cc4[nH]3)c2)c1`, the growth inhibition was 28% (inactive).

For `O=c1cc(N2CCNCC2)c(Cl)nn1Cc1ccc(NS(=O)(=O)c2ccc(Oc3ccccc3)cc2)cc1`, the growth inhibition was -5% (inactive).

Turning to `Cc1ccc(O)cc1Nc1ccnc2ccc(-c3csc(CNCCN4CCOCC4)n3)cc12`, the growth inhibition was 97% (active).

For the molecule `CN(C)CCNc1ncnc2c1[nH]c1ccc(Cl)cc12`, the growth inhibition was 8% (inactive).

Turning to `CCc1ccc(CN2CCC(NC(=O)c3ccc(-c4ccc(N(C)C)cc4)s3)CC2)cc1`, the growth inhibition was 44% (inactive).

As to `Nc1ccc(Nc2ccnc3ccc(C(F)(F)F)cc23)cc1O`, the growth inhibition was 59% (active).

Turning to `O=C(Nc1ccc(Oc2ccccc2)cc1)N1CCC(CCN2CCC(c3c[nH]c4ccccc34)CC2)CC1`, the growth inhibition is 36% (inactive).

Regarding `CN1CCC(NCc2ccc(-c3ccc(C(F)(F)F)cc3)cc2)CC1`, the growth inhibition is 71% (active).

For the molecule `O=C(/C=C/c1ccc(Cl)c(Cl)c1)NCCCCCCN1CCCN(C(=O)Nc2ccc(C(F)(F)F)cc2)CC1`, the growth inhibition is 25% (inactive).

For the molecule `COc1ccccc1NC(=O)NC1CCN(CCCCCNC(=O)/C=C/c2ccc(Cl)c(Cl)c2)CC1`, the growth inhibition was 15% (inactive).

With `Oc1cccc(Nc2nc(NCc3ccco3)c3ccccc3n2)c1`, the growth inhibition was 74% (active).

Regarding `COCCNC(=O)c1ccc(OC2CCN(Cc3ccc(F)c(F)c3)CC2)c(Cl)c1`, the growth inhibition is 73% (active).

With `O=C(Nc1cccc(-c2ccc(-c3nc4ccccc4[nH]3)cc2)c1)c1cccnc1`, the growth inhibition is 1% (inactive).

`Cc1ccccc1C1CCN(C2CCC(NC(=O)c3cc(-c4ccc(Cl)cc4)cs3)CC2)CC1` (stereo not given): the growth inhibition was 100% (active).

With `CC(=O)Nc1nnc(SCc2c(C)cc(C(C)(C)C)cc2C)s1`, the growth inhibition is 91% (active).

For `Nc1ccc(-c2ccc(NC(=O)Nc3ccccc3)cc2)cn1`, the growth inhibition was 93% (active).

As for `COc1cccc2c(NCCNc3ccnc4c(OC)cccc34)ccnc12`, the growth inhibition was 86% (active).

The nature of the next assay: human hepatoma cell viability loss – ATP luminescence, cytotoxicity control for P. falciparum antimalarial project, primary screen (AID 2303;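 active = inhibition above 50%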;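 note: 0% = DMSO wells and 100% = digitonin-killed cells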). The note with it: HepG2 viability, 24-48 h, at 10 µM, active compounds read high.
Turning to `CN1CCN(c2ccnc3cc4c(cc23)N(C(=O)Nc2ccc3c(c2)CCCC3=O)CC4)CC1`, the inhibition is 5% (inactive).

In the case of `CCCCOC(=O)NCCCC[C@H](NC(=O)OC(C)(C)C)C(=O)N[C@H](C(=O)OC(c1ccccc1)c1ccccc1)[C@H]1O[C@@H](n2ccc(=O)[nH]c2=O)[C@@H]2OC(C)(C)O[C@@H]21`, the inhibition is 7% (inactive).

As to `COCCNCc1ccc(-c2cccc(CNc3ccc(OC)cc3)c2)cc1`, the inhibition is 16% (inactive).

In the case of `Cc1ccc(NC(=O)c2ccc3ncccc3c2)cc1OC1CCN(Cc2ccc(F)cc2)C1` (stereo not given), the inhibition is 11% (inactive).

Consider `Cc1ccc(CCC(C)NCC(O)c2cccc(Cl)c2)cc1` (stereo not given), for which the inhibition was 2% (inactive).

In the case of `CCCNC(=O)Nc1cc2cc(-c3cccc(CN4CCCCC4)c3)ccc2n2c(C)nnc12`, the inhibition was 60% (active).

As for `CCC[C@@H]([C@@H](CC1CCCCC1)C(=O)N[C@@H](CCCCNS(C)(=O)=O)C(=O)Nc1nccs1)N(O)C=O`, the inhibition is -13% (inactive).

For the molecule `COc1cc(O)c2c(=O)c(OC)c(-c3cccc(Cl)c3OC3O[C@H](CO)[C@@H](O)[C@H](O)[C@H]3O)oc2c1OC` (stereo not given in full), the inhibition was 16% (inactive).

For `Nc1nc(N)c2cc(NC(=O)c3ccc(Cl)c(Cl)c3)ccc2n1`, the inhibition is 100% (active).

For the molecule `CN1CCN(CC2(Nc3nccc(NCCc4cn(C)c5ccccc45)n3)CCCCC2)CC1`, the inhibition was 67% (active).

Consider `COc1cc(Cc2cnc(N)nc2N)cc(OCCCCCC(=O)O)c1OC`, for which the inhibition is -16% (inactive).

For the molecule `Cc1cc(-c2cccc(CNCc3ccccc3)c2)ccc1S(=O)(=O)NCCN1CCCC1`, the inhibition is 40% (inactive).

As to `CC1CN(Cc2cccc(C#N)c2)CCN1c1ccc(NC(=O)c2cccs2)cc1` (stereo not given), the inhibition was 4% (inactive).

Consider `Cc1cc(N[C@@H](Cc2ccccc2)C(=O)NCc2cccc(F)c2)nc(NCCCOC(C)C)n1`, for which the inhibition is 10% (inactive).

As to `O=C(Nc1ccccc1Oc1ccccc1)NC1CCN(c2ccnc3cc(Cl)ccc23)C1` (stereo not given), the inhibition is -1% (inactive).

`CCCOc1ccc(CCCON2C(N)=NC(N)=NC2(C)C)cc1`: the inhibition is 65% (active).

With `CC(=O)NC(c1cccs1)c1cc(Cl)c2cccnc2c1O` (stereo not given), the inhibition is 65% (active).

For the molecule `CC(Nc1ncc(-c2ccsc2)c(-c2nccs2)n1)c1ccc2c(c1)OCCO2` (stereo not given), the inhibition is 14% (inactive).

On to `O=C(/C=C/c1ccc(Cl)c(Cl)c1)NCCCCCN1CCC(NC(=O)Nc2ccc(OC(F)F)cc2)CC1`, for which the inhibition was 33% (inactive).

Turning to `O=C(Nc1ccc(OC2CCN(Cc3ccsc3)C2)c(Cl)c1)c1ccsc1` (stereo not given), the inhibition is 4% (inactive).

Consider `CCn1c(-c2nc(-c3ccc4c(c3)OCO4)cnc2N)nc2cnccc21`, for which the inhibition was 94% (active).

`Cc1cc(-c2ccc3c(c2)CCN(CCCOc2ccc4c(c2)CCN4C(=O)/C=C/c2ccccc2Cl)CC3)no1`: the inhibition is 52% (active).

As for `O=C(c1ccc(Cl)cc1)N1CCCC(C(=O)N(Cc2nnc(-c3ccccc3Cl)o2)C2CC2)C1` (stereo not given), the inhibition was 10% (inactive).

For the molecule `O=C(CNC(=O)c1ccc(O)cc1)Nc1cccc(-c2cccc(-c3nc4ccc(C(F)(F)F)cc4[nH]3)c2)c1`, the inhibition is 63% (active).

`O=c1cc(N2CCNCC2)c(Cl)nn1Cc1ccc(NS(=O)(=O)c2ccc(Oc3ccccc3)cc2)cc1`: the inhibition was 3% (inactive).

Regarding `Cc1ccc(O)cc1Nc1ccnc2ccc(-c3csc(CNCCN4CCOCC4)n3)cc12`, the inhibition was -24% (inactive).

On to `CN(C)CCNc1ncnc2c1[nH]c1ccc(Cl)cc12`, for which the inhibition was 7% (inactive).

As to `CCc1ccc(CN2CCC(NC(=O)c3ccc(-c4ccc(N(C)C)cc4)s3)CC2)cc1`, the inhibition was 52% (active).

As to `Nc1ccc(Nc2ccnc3ccc(C(F)(F)F)cc23)cc1O`, the inhibition is 1% (inactive).

Regarding `O=C(Nc1ccc(Oc2ccccc2)cc1)N1CCC(CCN2CCC(c3c[nH]c4ccccc34)CC2)CC1`, the inhibition was 42% (inactive).

On to `CN1CCC(NCc2ccc(-c3ccc(C(F)(F)F)cc3)cc2)CC1`, for which the inhibition was 54% (active).

Take `O=C(/C=C/c1ccc(Cl)c(Cl)c1)NCCCCCCN1CCCN(C(=O)Nc2ccc(C(F)(F)F)cc2)CC1`: the inhibition is 47% (inactive).

With `COc1ccccc1NC(=O)NC1CCN(CCCCCNC(=O)/C=C/c2ccc(Cl)c(Cl)c2)CC1`, the inhibition was 4% (inactive).

Consider `Oc1cccc(Nc2nc(NCc3ccco3)c3ccccc3n2)c1`, for which the inhibition is 9% (inactive).

With `COCCNC(=O)c1ccc(OC2CCN(Cc3ccc(F)c(F)c3)CC2)c(Cl)c1`, the inhibition is 8% (inactive).

Consider `O=C(Nc1cccc(-c2ccc(-c3nc4ccccc4[nH]3)cc2)c1)c1cccnc1`, for which the inhibition is 18% (inactive).

`Cc1ccccc1C1CCN(C2CCC(NC(=O)c3cc(-c4ccc(Cl)cc4)cs3)CC2)CC1` (stereo not given): the inhibition is 99% (active).

Consider `CC(=O)Nc1nnc(SCc2c(C)cc(C(C)(C)C)cc2C)s1`, for which the inhibition was 3% (inactive).

Regarding `Nc1ccc(-c2ccc(NC(=O)Nc3ccccc3)cc2)cn1`, the inhibition is -3% (inactive).

As to `COc1cccc2c(NCCNc3ccnc4c(OC)cccc34)ccnc12`, the inhibition was 11% (inactive).

These data come from PubChem BioAssay.
